Screening data as filed in PubChem.
Tau FP inhib = inhibitors of human tau fibril formation; P10636; Potency, µM (series often up to 57.7 µM), without a hit: at the highest dose activity, negative = inhibition, most hits filed as inhibitors; AID 1468; hit rate 0.39% among 280,000; K18 P301L tau heparin fibrillization, Alexa594 FP, 6 h; note: potency is the fitted concentration of half-maximal effect; nearly all actives have a fitted effect of over 55% in size
Target sequence (P10636 561-689 P618L limits assumed): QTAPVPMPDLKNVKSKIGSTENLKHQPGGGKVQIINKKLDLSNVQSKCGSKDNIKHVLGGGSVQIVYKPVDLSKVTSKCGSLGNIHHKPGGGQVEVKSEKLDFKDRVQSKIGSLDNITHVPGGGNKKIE
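Recombinant K18 P301L […], labeled with Alexa 594 at 0.24 uM over 15 uM unlabeled; heparin inducer 20 uM final; 37 C, 6 hr; FP endpoint.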
Tau ThT inhib = blocks human tau fibril formation measured by thioflavin T; Potency, µM (highest dose often 57.4 µM), without a hit: at the top dose activity, negative = inhibition, actives largely listed as inhibitors; recombinant tau K18 P301L, heparin-induced fibrillization, ThT fluorescence; P10636; AID 1460; hit rate 2.1% among 270,000; note: potency is the fitted concentration of half-maximal effect; nearly all actives have a fitted effect of over 55% in size
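Using a mix of unlabeled (15 uM) and Alexa 594-labeled (0.24 uM) tau K18 P301L, heparin-triggered fibrillization over 6 hr at 37 C was scored by ThT fluorescence.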
KDM4E inh = JMJD2E (human) inhibition | B2RXH2 | JMJD2E catalytic domain, FDH-coupled NADH fluorescence (FDH is formaldehyde dehydrogenase) | Potency, µM (highest dose often 57.1 µM), without a hit: top-dose activity change, negative = inhibition, usual class: inhibitors | hit rate 1.6% among 230,000 | AID 2147; active = well fitted inhibition curve with a large enough effect, not every such curve was filed as active; inconclusive = small, poorly fitted or top-dose-only effect, or another doubt; inactive = no such curve, though single readings can be large or run the other way;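 note: potency is the fitted concentration of half-maximal effect; 0% = wells with enzyme and -100% = buffer wells without enzyme; nearly all actives have a fitted effect of over 50% in size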
Target sequence (B2RXH2 1-337 limits assumed): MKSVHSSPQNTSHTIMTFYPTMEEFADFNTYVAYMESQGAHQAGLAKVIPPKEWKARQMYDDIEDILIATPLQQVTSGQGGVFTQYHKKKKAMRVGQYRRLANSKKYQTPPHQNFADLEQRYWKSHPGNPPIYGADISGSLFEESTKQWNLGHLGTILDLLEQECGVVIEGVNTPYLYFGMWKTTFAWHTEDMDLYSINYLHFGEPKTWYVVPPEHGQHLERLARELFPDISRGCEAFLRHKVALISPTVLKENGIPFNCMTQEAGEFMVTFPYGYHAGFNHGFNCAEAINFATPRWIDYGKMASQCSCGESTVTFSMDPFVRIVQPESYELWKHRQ
FBPA coupling cs = inhibits coupling enzyme system, counter-screen for aldolase hits; coupling enzyme system counterscreen, AmpLite Red fluorescence; activity change, negative = inhibition, % at 58.2 µM, hits read low; hit rate 0.67% among 290,000; in the data active = activity change below about -30%
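Counterscreen lacking aldolase: glyceraldehyde-3-phosphate coupling-enzyme reagent preincubated 10 min at RT with compound (at 57.5 uM final), then substrate/coupling system with AmpLite Red added; fluorescence read at 525/598 nm after 20 min RT.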
Tau fluor cs = counter-screen for tau fibril formation inhibitors; tau K18 P301L (four-repeat tau fragment) Alexa594 fluorescence, heparin fibrillization; Potency, µM (highest dose often 57.7 µM), for inactives: top-dose activity change, negative = decrease; hit rate 0.93% among 280,000; AID 1463; note: potency is the fitted concentration of half-maximal effect; nearly all actives have a fitted effect of over 55% in size
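Human K18 P301L tau (15 uM unlabeled plus 0.24 uM Alexa 594-labeled, final) in 100 mM sodium acetate pH 7 was mixed with compound and 20 uM heparin and incubated 6 hr at 37 C.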
Sfp PPTase inh = inhibitors of Bacillus subtilis Sfp phosphopantetheinyl transferase. Biochemical Sfp PPTase activity, qHTS. Potency, µM, inactives show largest response in the series, negative = inhibition, actives largely listed as inhibitors. hit rate 3.5% among 310,000. AID 1490;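 note: the enzyme is Sfp with the accession as filed and its product quenches rhodamine fluorescence; potency is the fitted concentration of half-maximal effect; 0% = enzyme reaction without inhibitor and -100% = no enzyme wells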
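With Hepes-Na pH 7.6 buffer containing 10 mM MgCl2, Sfp (15 nM) modified BHQ-2-YbbR (12.5 uM) using rhodamine-CoA (5 uM). Two reads 30 minutes apart at 525/598 nm yielded each well's rate.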
The depositor's hits bear a star; [ ] = dose if it differs, or a comment. An excerpt weighted towards active compounds, which were near 5.3% of everything screened. Unless noted, calls come from the whole dose curve; as a rule, active = well fitted curve in the direction sought with a large enough effect; inconclusive = small, poorly fitted or top-dose-only effect, or another doubt; inactive = no such curve, though single readings can be large; an effect the other way counts as inactive or inconclusive. Unless noted, % is set by controls: 0 for no effect and ±100 for the full control effect.

Results for CCCCCc1cc(=O)oc2c(C(CCN3CCCC3)c3ccc4c(c3)OCO4)c(OC)cc(OC)c12 (centres undefined) ?
FBPA coupling cs: 2.4; Sfp PPTase inh: 39.8µM*

What do the screens show for `CCN(CC)c1ccc(NC(=O)Nc2ccccc2)cc1`?
FBPA coupling cs: -0.3; Sfp PPTase inh: -4.9%

Results for COc1cc2c3nnc(-c4ccc(F)cc4)c-3cn(Cc3cccc(C)c3)c2cc1OC ?
Tau FP inhib: -3.5%; Tau ThT inhib: inconclusive; KDM4E inh: inconclusive; FBPA coupling cs: -1.5; Tau fluor cs: -26.3%; Sfp PPTase inh: 7.6%

Results for CCOc1ccccc1/C=N/NC(=O)c1cccc(Cl)c1 ?
Tau FP inhib: -5.8%; Tau ThT inhib: -17.0%; KDM4E inh: -4.2%; FBPA coupling cs: 1.6; Tau fluor cs: -7.1%; Sfp PPTase inh: 2.5%

What do the screens show for `Cc1nc(N2N=C(c3ccc(Cl)cc3)CC2c2ccco2)sc1C(=O)N(C)C` (centres undefined)?
Tau FP inhib: 8.0%; Tau ThT inhib: inconclusive; KDM4E inh: inconclusive; FBPA coupling cs: 0.0; Tau fluor cs: 1.9%; Sfp PPTase inh: 25.1µM*

Results for CCN1CCN(C(=S)c2ccc(OCC(=O)NCc3ccccc3)cc2)CC1 ?
Tau FP inhib: -8.3%; Tau ThT inhib: -6.5%; KDM4E inh: -0.7%; FBPA coupling cs: 1.5; Tau fluor cs: -10.1%; Sfp PPTase inh: 22.4µM*

How did Cc1ccc(Nc2c(-c3ccc(C)o3)nc3cnccn23)cc1 do in these assays?
Tau FP inhib: inconclusive; Tau ThT inhib: inconclusive; KDM4E inh: inconclusive; FBPA coupling cs: 0.9; Tau fluor cs: -21.9%; Sfp PPTase inh: 10µM*

What do the screens show for `CC(=O)N1N=C(c2cccs2)CC1c1ccco1` (centres undefined)?
Tau FP inhib: -1.5%; Tau ThT inhib: -2.4%; KDM4E inh: inconclusive; FBPA coupling cs: -2.7; Tau fluor cs: -6.6%; Sfp PPTase inh: 12.6%

Results for O=C(Nc1ccc(F)cc1)C(=O)c1c(O)[nH]c2ccc([N+](=O)[O-])cc12 ?
Tau FP inhib: 2.0%; Tau ThT inhib: 15.8µM*; KDM4E inh: -1.2%; FBPA coupling cs: -22.9; Tau fluor cs: -27.3%; Sfp PPTase inh: inconclusive

How did COc1ccccc1CN1C(=O)C(=O)c2cccc(C)c21 do in these assays?
Tau FP inhib: 4.4%; Tau ThT inhib: -13.7%; Tau fluor cs: -4.4%

How did Cc1ccc(NC(=O)c2oc3c(c2C)-c2[nH]ncc2CC3)c(Cl)c1 do in these assays?
Tau FP inhib: 12.2%; Tau ThT inhib: -14.1%; Tau fluor cs: -13.5%

Results for Cc1cccc(NC(=O)c2oc3c(c2C)-c2[nH]ncc2CC3)c1C ?
Tau FP inhib: -14.6%; Tau ThT inhib: inconclusive; Tau fluor cs: inconclusive

Results for Cc1ccccc1-c1nn2c(=O)cc(CN3CCN(C(=O)c4ccccc4Br)CC3)nc2s1 ?
Tau FP inhib: 3.4%; Tau ThT inhib: inconclusive; Tau fluor cs: 3.0%

Results for CC(=O)Nc1ccc(OC[C@@H](O)CNC(C)C)cc1 ?
Tau FP inhib: -5.8%; Tau ThT inhib: -5.0%; KDM4E inh: 22.7%; FBPA coupling cs: 0.1; Tau fluor cs: -9.2%; Sfp PPTase inh: 9.9%

Results for O=c1ccn([C@@H]2O[C@H](COP(=O)(O)O)[C@@H](O)[C@H]2O)c(=O)[nH]1 ?
Tau FP inhib: -1.1%; Tau ThT inhib: 5.5%; Tau fluor cs: -3.2%; Sfp PPTase inh: 2.2%

How did CCNc1cc(N2CCN(C3CCCCC3)CC2)c2noc3c2c1C(=O)c1ccccc1-3 do in these assays?
Tau FP inhib: 0.0%; Tau ThT inhib: inconclusive; Tau fluor cs: -23.4%

What do the screens show for `CCOC(=O)N1CCC2(CC1)C(C#N)=C(N)Oc1c2c(C)nn1-c1cccc(Cl)c1`?
Tau FP inhib: -12.3%; Tau ThT inhib: 22.4µM*; KDM4E inh: inconclusive; FBPA coupling cs: -6.2; Tau fluor cs: inconclusive; Sfp PPTase inh: 2.6%

How did COc1ccc(Nc2nc(-c3c[nH]c4ccccc34)cs2)cc1 do in these assays?
Tau FP inhib: inconclusive; Tau ThT inhib: 8.91µM*; KDM4E inh: -16.7%; FBPA coupling cs: -6.5; Tau fluor cs: 12.6µM*[quencher]; Sfp PPTase inh: -22.0%

How did CC(C)C/C(O)=C/c1nc2cc(Cl)ccc2oc1=O do in these assays?
Tau FP inhib: 4.9%; Tau ThT inhib: -1.8%; KDM4E inh: 4.1%; FBPA coupling cs: -2.5; Tau fluor cs: 0.2%; Sfp PPTase inh: 56.2µM*

How did COc1ccccc1C(CC(N)=O)c1ccco1 (centres undefined) do in these assays?
Tau FP inhib: 3.5%; Tau ThT inhib: 1.0%; KDM4E inh: -1.2%; FBPA coupling cs: 3.6; Tau fluor cs: 4.9%; Sfp PPTase inh: 0.3%

How did Cc1ccccc1CNC(=O)C1CCN(c2nnc(-n3c(C)ccc3C)s2)CC1 do in these assays?
Tau FP inhib: -15.1%; Tau ThT inhib: inconclusive; Tau fluor cs: -15.5%

What do the screens show for `COc1ccc(NC2=Nc3cccc4cccc2c34)cc1OC`?
Tau FP inhib: 3.4%; Tau ThT inhib: 12.6µM*; KDM4E inh: -4.7%; FBPA coupling cs: -2.7; Tau fluor cs: inconclusive; Sfp PPTase inh: -18.4%

How did CCOC(=O)C(C)Nc1ncnc2onc(C)c12 (centres undefined) do in these assays?
Tau FP inhib: -1.2%; Tau ThT inhib: 3.1%; Tau fluor cs: -1.4%

Results for CCN(CC)c1ccc(/C=C2/C(=O)ON=C2C)cc1 ?
Tau FP inhib: -6.2%; Tau ThT inhib: 8.91µM*; KDM4E inh: 5.4%; FBPA coupling cs: -0.7; Tau fluor cs: -28.2%; Sfp PPTase inh: -16.4%

How did COc1ccc(-c2cn(-c3ccc(C)c(C)c3)c(=S)[nH]2)cc1OC do in these assays?
FBPA coupling cs: 1.8; Sfp PPTase inh: 79.4µM*

How did Cc1ccccc1CN1C[C@@H]2C[C@@H](c3cnc(N4CCOCC4)s3)N3CCC[C@@]23C1=O do in these assays?
Tau FP inhib: 2.2%; Tau ThT inhib: inconclusive; KDM4E inh: -24.8%; FBPA coupling cs: -6.0; Tau fluor cs: 2.8%; Sfp PPTase inh: 50.1µM*

What do the screens show for `Cc1ccc(-c2csc3ncnc(SCC(=O)NCc4ccc5c(c4)OCO5)c23)cc1`?
Tau FP inhib: -12.6%; Tau ThT inhib: -0.3%; KDM4E inh: -1.8%; FBPA coupling cs: 8.7; Tau fluor cs: -15.2%; Sfp PPTase inh: -14.2%

How did COc1cccc(NC(=O)C(NCC(C)(C)CN(C)C)c2ccccc2)c1 (centres undefined) do in these assays?
Tau FP inhib: 0.5%; Tau ThT inhib: -14.7%; KDM4E inh: inconclusive; FBPA coupling cs: -1.0; Tau fluor cs: -13.6%; Sfp PPTase inh: 79.4µM*

Results for COC(=O)c1cc(NC(=O)c2oc(=O)c3ccccc3c2-c2ccccc2)cc(C(=O)OC)c1 ?
Tau FP inhib: -13.8%; Tau ThT inhib: 0.2%; Tau fluor cs: -17.4%

Results for Cc1cccn2c(=O)c(/C=C3\SC(=S)NC3=O)c(NCCCN3CCOCC3)nc12 ?
Tau FP inhib: inconclusive; Tau ThT inhib: inconclusive; KDM4E inh: -3.0%; FBPA coupling cs: -3.6; Tau fluor cs: -9.2%; Sfp PPTase inh: 3.98µM*
